The values that follow come from PubChem BioAssay (NCATS).

The other results are listed elsewhere or left out. Records with an inconclusive call do not appear. Unmarked numbers belong to inactive results. The call rests on the fitted dose curve; in most records, active means well fitted inhibition curve with a large enough effect; inconclusive means small, poorly fitted or top-dose-only effect; inactive means flat fitted curve, though single readings scatter.
On the % scale 0 is the no-effect control and ±100 the full control effect.

The target of the assay is Fructose-bisphosphate aldolase (Giardia intestinalis (strain ATCC 50803 / WB clone C6)) (UniProt A8B2U2). The assay is described as follows: qHTS Assay for Inhibitors of Fructose-1,6-bisphosphate Aldolase from Giardia Lamblia: Primary screen confirmation (AID 2787).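 Further: aldolase product measured through coupled diaphorase step turning resazurin into fluorescent resorufin; nearly all actives have a fitted effect of over 45% in size.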 The following applies: purified Giardia aldolase enzyme activity; series mostly up to 57.5 µM; activity change, negative = inhibition: at the top concentration. The source says: NIH Chemical Genomics Center [NCGC]
Fructose-bisphosphate aldolase (Giardia intestinalis (strain ATCC 50803 / WB clone C6)), sequence (A8B2U2 whole entry, looked up): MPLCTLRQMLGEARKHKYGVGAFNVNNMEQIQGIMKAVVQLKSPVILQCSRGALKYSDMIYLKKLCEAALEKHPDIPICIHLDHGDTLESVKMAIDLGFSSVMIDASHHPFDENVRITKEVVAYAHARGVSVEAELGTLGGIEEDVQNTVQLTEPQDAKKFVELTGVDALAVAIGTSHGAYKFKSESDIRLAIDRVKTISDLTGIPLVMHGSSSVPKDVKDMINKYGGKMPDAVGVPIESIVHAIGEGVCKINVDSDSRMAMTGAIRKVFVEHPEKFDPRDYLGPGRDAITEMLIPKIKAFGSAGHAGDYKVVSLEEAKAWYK
NIH Molecular Libraries Probe Production centers Network [MLPCN]
Assay Provider: Osnat Herzberg, University of Maryland
The objective of this project is to obtain compounds that inhibit Giardia lamblia growth. G. lamblia is a human pathogen which afflicts impoverished nations; it is the most common cause of outbreaks of diarrhea in the United States. During the course of our study of potential drug targets in Giardia, we have identified the Class II (Zn2+ functions in electrophilic catalysis) fructose-1,6-bisphosphate aldolase (FBPA) as an excellent candidate for drug targeting. FBPA is a key glycolytic pathway enzyme, essential for G. lamblia survival. The human FBPA belongs to the Class I aldolases, which have a different substrate binding site structure and a radically different catalytic mechanism (employing a lysine-Schiff base intermediate). Therefore, affinity-based or mechanism-based inhibitors of the Giardia FBPA are expected not to interfere with the catalytic function of the human FBPA.
A glyceraldehyde-3-phosphate dehydrogenase/triose phosphate isomerase/NAD/arsenate coupled assay was adapted to the 1536-well HTP format for use in the primary screen. This was done by coupling it to a diaphorase/resazurin/resorufin reaction that can be monitored by fluorescence (excitation, 544 nm; emission, 590 nm). Compounds identified in this screen will be further evaluated by coupling the glycerol-3-phosphate/triose phosphate isomerase/NADH assay to a phenazine methosulfate/tetranitroblue tetrazolium color reaction. False positives due to the dehydrogenases and diaphorase inhibition will be eliminated, and selectivity assay will triage inhibitors of mammalian triose phosphate isomerase and the Class I FBPA. G. lamblia FBPA inhibitors identified by the in vitro analyses will be examined for growth inhibition of Giardia trophozoites, and for cytotoxicity in human cells.
The present assay was used to confirm hits from the primary screen.
Step,Parameter,Value,Description
1,Enzyme reagent,2 uL,40 nM FBPA w/ 30uM ZnCl2
2,Compound,23 nL,3.68 nM-57.5 uM final concentration
3,Time,10 min,RT Incubation
4,Substrate/detection Reagent,2 uL,Substrate + enzyme coupling system + AmpLite Red kit
5,Time,20 min,RT Incubation
6,Detector,525 nm/598 nm (Fluorescence),ViewLux Fluorescence Read (Read 1)
1,Medium-binding black solid-bottom Kalypsys plates. FRD or Kalypsys dispenser, 2 uL of FBPA enzyme. Bottle kept at 4C.
2,Compound Library (10 mM ,1:5 dilution). Pin-transferred for a [final] range of 3.68 nM-57.5 uM.
4,FRD or Kalypsys dispenser, 2 uL of reaction mixture. Bottle kept at 4C and covered in foil to protect from light.
6,ViewLux Protocol 1194; Excitation filter wheel A (525/20 Pol; BODIPY TMR FP), Emission filter wheel B (598/25 S; BODIPY TMR FP S).
Keywords: Fructose-bisphosphate aldolase, FBPA , Giardia lamblia , Giardia, HTS, Inhibitors
(In qHTS, concentration-response curves come from the screen itself.)
On to `O=C(Nc1nnc(-c2ccco2)o1)c1ccc(S(=O)(=O)N2CCOCC2)cc1`, for which the “activity change, negative = inhibition” value is 7.15%.

With `O=c1nc(N/N=C/c2ccco2)cn[nH]1`, the “activity change, negative = inhibition” value was 7.99%.

As for `COc1ccc(N=Nc2c(-c3ccc(OC)cc3)[nH]oc2=O)cc1`, the “activity change, negative = inhibition” value was -5%.

`O=C(NC(=S)Nc1ncccn1)c1ccccc1Br`: the “activity change, negative = inhibition” value was -17.8%.

Turning to `CNC(=S)N/N=C/c1ccc(N2CCOCC2)s1`, the “activity change, negative = inhibition” value was -10.7%.

In the case of `COCCN(C(=S)Nc1ccccc1OC)C1CCN(C(C)C)CC1`, the “activity change, negative = inhibition” value is 3.8%.

On to `COc1ccc(Cl)cc1C(=O)NNC(=O)c1nc2nc(C)cc(C)n2n1`, for which the “activity change, negative = inhibition” value was 15%.

For the molecule `O=[N+]([O-])c1cc([N+](=O)[O-])c2cccnc2c1O`, the “activity change, negative = inhibition” value was -10.8%.

Regarding `CCS(=O)(=O)c1cc([N+](=O)[O-])c(Sc2ccccc2N)s1`, the “activity change, negative = inhibition” value was 11.1%.

Take `Cn1nnc(NC(=S)NC(=O)c2ccccc2)n1`: the “activity change, negative = inhibition” value was 1.95%.

With `CCN1CCc2c(C#N)c(NCc3ccccc3)nc(NCCO)c2C1`, the “activity change, negative = inhibition” value is -29.6%.

Turning to `O=C(CN1CCN(Cc2ccccc2)CC1)Nc1ccc(F)c(F)c1`, the “activity change, negative = inhibition” value was -1.29%.

For the molecule `O=C(O)Cn1c(Cc2ccccc2)nc2ccccc21`, the “activity change, negative = inhibition” value is 11.6%.

Turning to `Cc1cnc(NC(=O)c2ccccn2)s1`, the “activity change, negative = inhibition” value is -2.43%.

Consider `CCN(CC(=O)NC(=O)NCc1ccccc1)Cc1nc2ccccc2c(=O)[nH]1`, for which the “activity change, negative = inhibition” value was -0.575%.

Turning to `COc1ccc(CN2CCN(Cc3ccc(OC)c(OC)c3OC)CC2)cc1`, the “activity change, negative = inhibition” value was -11.3%.

For `O=C(Nc1ccccc1Cl)O/N=C(/c1ccccc1)c1ccccn1`, the “activity change, negative = inhibition” value was -7.81%.

In the case of `CSc1n[nH]c(=S)n1N`, the “activity change, negative = inhibition” value is -12.2%.

As for `Clc1cccc(CN2COc3c(cc(Cl)c4cccnc34)C2)c1`, the “activity change, negative = inhibition” value is -18.2%.

Regarding `COc1ccc(C(=O)NC(=S)N2CCCCC2c2cccnc2)cc1OC` (stereo not given), the “activity change, negative = inhibition” value is 5%.

For `O=C(CSc1cccc[n+]1[O-])c1ccc(-c2ccccc2)cc1`, the “activity change, negative = inhibition” value was 1.49%.

As for `CC(=O)NC1CCN(CC(=O)Nc2nccs2)CC1`, the “activity change, negative = inhibition” value was 1.61%.

For `COc1ccccc1CN1CCN(Cc2cc(OC)c(OC)cc2OC)CC1`, the “activity change, negative = inhibition” value is 0.82%.

As to `O=C1CCCN1CCCNC(=S)Nc1ccc(F)c(Cl)c1`, the “activity change, negative = inhibition” value is -3.47%.

On to `CN1CCN(CCCCOc2ccccc2-c2ccccc2)CC1`, for which the “activity change, negative = inhibition” value is 0.01%.

Turning to `Cc1nc2ccc(NC(=S)N3CCC(C)CC3)cc2nc1C`, the “activity change, negative = inhibition” value is -29.8%.

In the case of `CCN(CC(=O)Nc1ccc(S(=O)(=O)N2CCCC2)cc1)CC(=O)Nc1cccc(OC)c1`, the “activity change, negative = inhibition” value is 5.79%.

Consider `O=c1[nH]c(=S)[nH]c2[nH]c(=S)[nH]c12`, for which the “activity change, negative = inhibition” value was -17.2%.

Turning to `Oc1ccc2ccccc2c1N=Nc1nccs1`, the “activity change, negative = inhibition” value was -16.3%.

As to `C=CCNC(=S)/N=c1/ccccn1Cc1ccccc1`, the “activity change, negative = inhibition” value is 2.96%.

Turning to `Cc1nnc(SCC2=C(C(=O)O)N3C(=O)C(NC(=O)Cn4nc(C)c(Cl)c4C)C3SC2)s1` (stereo not given), the “activity change, negative = inhibition” value was -5%.

Regarding `CN(C)CCOc1ccc(Cl)cc1C(C)(C)C`, the “activity change, negative = inhibition” value was -11.7%.

Regarding `CN1CCCc2cc(C#N)c(=O)[nH]c21`, the “activity change, negative = inhibition” value was -24%.

For the molecule `Cc1cc(C)nc(N/N=C/c2ccc([N+](=O)[O-])o2)n1`, the “activity change, negative = inhibition” value is -14.8%.

For the molecule `Cc1csc(NC(=O)CN2CCCCCC2)n1`, the “activity change, negative = inhibition” value is 2.62%.

Regarding `Cc1cccc(-c2nnc(SCC(=O)O)n2Cc2ccccc2)c1`, the “activity change, negative = inhibition” value was 1.71%.

For the molecule `CC1CCCN(S(=O)(=O)c2ccc(C(=O)Nc3nnc(-c4ccncc4)o3)cc2)C1` (stereo not given), the “activity change, negative = inhibition” value was -0.279%.

In the case of `Cc1cc(C)n(-c2ccc(Cl)c(C(=O)O)n2)n1`, the “activity change, negative = inhibition” value is 0.101%.

As for `C=C(C)CNC(=S)N/N=C/c1ccccc1OCC(=O)O`, the “activity change, negative = inhibition” value is 1.59%.

For `O=[N+]([O-])c1ccc2nc(-c3ccccn3)[nH]c2c1`, the “activity change, negative = inhibition” value was -17.5%.
